Test systems include SR leukemia; RPMI-8226 leukemia; OVCAR-8 ovarian; OVCAR-5 ovarian; OVCAR-4 ovarian; SK-OV-3 ovarian; IGROV1 ovarian; OVCAR-3 ovarian; HS 578T breast; NCI/ADR-RES ovarian.
Common to all, as to assay: NCI-60 one-dose screen, 48 h (100 = growth as untreated, 0 = no growth, -100 = all killed)
What all share (settings): 10 µM

Compounds without any hit were thinned out: in the full panel of roughly 83,000, 20% have a hit.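 Single-dose data. Exposure time 48 hours. Values below 10 considered active.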 Unmarked numbers belong to inactive results. Calls of active or inactive are those of the source.

In the case of `COc1cc(CSc2nc3ccc(Cl)cc3c(=O)n2Cc2ccccc2)cc(OC)c1OC`, the growth in the assay on SR leukemia is 23.1%; in the assay with RPMI-8226 leukemia, 68.7%; in the assay with OVCAR-8 ovarian it was 53%; with OVCAR-5 ovarian, 46.7%; with OVCAR-4 ovarian, 52%; with SK-OV-3 ovarian it was 24.4%. In addition, the growth was 35.3% in the assay with IGROV1 ovarian, -0.909% (active) in the assay with OVCAR-3 ovarian, 30.5% in the assay with HS 578T breast and 14% in the assay with NCI/ADR-RES ovarian.

Turning to `CCNC(=S)NN`, the growth with SR leukemia was 61.6%; in the assay with RPMI-8226 leukemia, 75.9%; in the assay with OVCAR-8 ovarian it was 71.1%; with OVCAR-5 ovarian, 69.3%; in the assay on OVCAR-4 ovarian, 82.2%; in the assay with SK-OV-3 ovarian, 104%. Further, the growth in the assay with IGROV1 ovarian is 12.8%; in the assay on OVCAR-3 ovarian, 106%; with HS 578T breast, 100%; with NCI/ADR-RES ovarian, 83.8%.

With `C[n+]1c(/C=C/c2c[nH]c3ccccc23)ccc2ccccc21`, the growth is 18.2% with SR leukemia; 40.7% in the assay on RPMI-8226 leukemia; 39.7% in the assay on OVCAR-8 ovarian; 75.6% in the assay on OVCAR-5 ovarian; 54.8% with OVCAR-4 ovarian; 64.6% in the assay on SK-OV-3 ovarian. The growth in the assay with IGROV1 ovarian is 72.4%; in the assay with OVCAR-3 ovarian, 68.1%; with HS 578T breast, 103%; in the assay with NCI/ADR-RES ovarian, 100%.

As to `O=C1/C(=C/c2ccc(O)cc2)Cc2ccc(Cl)cc21`, the growth was 117% with SR leukemia; 120% in the assay on RPMI-8226 leukemia; 86.3% in the assay on OVCAR-8 ovarian; 111% in the assay with OVCAR-5 ovarian; 85.5% with OVCAR-4 ovarian; 111% in the assay with SK-OV-3 ovarian. Further, the growth in the assay on IGROV1 ovarian was 18.8%; in the assay with OVCAR-3 ovarian it was 93%; in the assay on HS 578T breast, 95.4%; in the assay with NCI/ADR-RES ovarian, 94.2%.

Consider `NC1CCC(Nc2nc(NCc3ccc(-c4ccccc4O)nc3)c3ncn(C4CCCC4)c3n2)CC1` (configuration not stated), for which the growth was -41.3% (active) in the assay with SR leukemia; -28% (active) with RPMI-8226 leukemia; 7.26% (active) with OVCAR-8 ovarian; 19.3% in the assay on OVCAR-5 ovarian; 6.5% (active) with OVCAR-4 ovarian; 8.5% (active) in the assay with SK-OV-3 ovarian. For the same molecule, the growth is 8.35% (active) with IGROV1 ovarian, -6.34% (active) in the assay on OVCAR-3 ovarian, 8.94% (active) with HS 578T breast and 10.3% in the assay on NCI/ADR-RES ovarian.

With `Cc1cc(/C=C2\SC(=Nc3ccccc3)N(C3CCCC3)C2=O)c(C)n1-c1ccc(Cl)cc1`, the growth with SR leukemia is -36.8% (active); with RPMI-8226 leukemia, -43.3% (active); in the assay on OVCAR-8 ovarian, -38% (active); in the assay with OVCAR-5 ovarian it was -24.9% (active); with OVCAR-4 ovarian it was -35.3% (active); in the assay with SK-OV-3 ovarian, -90.5% (active). Moreover, the growth is -48.6% (active) in the assay with IGROV1 ovarian, -85.1% (active) with OVCAR-3 ovarian, -12.8% (active) with HS 578T breast and 0.0476% (active) in the assay with NCI/ADR-RES ovarian.

On to `CC[C@@]1(C(N)=O)CC2C=CC1C2` (some centres not stated), for which the growth is 85.8% with SR leukemia; 102% in the assay on RPMI-8226 leukemia; 106% in the assay with OVCAR-8 ovarian; 113% with OVCAR-5 ovarian; 114% with OVCAR-4 ovarian; 103% in the assay with SK-OV-3 ovarian. Also, the growth is 123% in the assay with IGROV1 ovarian, 132% in the assay with OVCAR-3 ovarian, 118% in the assay on HS 578T breast and 113% with NCI/ADR-RES ovarian.

`CCOc1cc(Br)c(C(C)NC(=O)c2cccc(OC)c2)cc1OCC` (configuration not stated): the growth was 3.32% (active) with SR leukemia; 36.3% in the assay with RPMI-8226 leukemia; 84.3% in the assay on OVCAR-8 ovarian; 88.7% with OVCAR-5 ovarian; 64.5% with OVCAR-4 ovarian; 96% in the assay with SK-OV-3 ovarian. The growth was 74.8% with OVCAR-3 ovarian, 75.5% with HS 578T breast and 94.4% in the assay with NCI/ADR-RES ovarian.

Consider `COc1cccc(-c2nnc(COc3ccc(-c4nc5ccc(C)cc5[nH]4)cc3OC)o2)c1`, for which the growth is -25.7% (active) in the assay on SR leukemia; -12.2% (active) in the assay on RPMI-8226 leukemia; 46.9% with OVCAR-8 ovarian; 103% in the assay with OVCAR-5 ovarian; 54.4% with OVCAR-4 ovarian; 101% in the assay on SK-OV-3 ovarian. Moreover, the growth with IGROV1 ovarian is 85.1%; with OVCAR-3 ovarian, 77.4%; in the assay on HS 578T breast it was 31.1%; in the assay with NCI/ADR-RES ovarian it was 76.8%.

With `CCCCCCCCCCCC(=O)NCCCN(C)C`, the growth in the assay with SR leukemia is 2.57% (active); with RPMI-8226 leukemia, 78.4%; with OVCAR-8 ovarian, 93.7%; with OVCAR-5 ovarian, 91.1%; in the assay on OVCAR-4 ovarian, 96.5%; with SK-OV-3 ovarian, 95.6%. Besides, the growth in the assay with IGROV1 ovarian is 92%; in the assay on OVCAR-3 ovarian, 108%; in the assay on HS 578T breast it was 106%; in the assay with NCI/ADR-RES ovarian it was 98.7%.

On to `COc1ccc(Cn2cc3c(c2-c2cc(OC)c(OC)c(OC)c2)CCc2cnoc2-3)cc1[N+](=O)[O-]`, for which the growth in the assay with SR leukemia is 22%; in the assay with RPMI-8226 leukemia, 27.9%; in the assay on OVCAR-8 ovarian, 48.7%; with OVCAR-5 ovarian, 58.6%; in the assay with OVCAR-4 ovarian it was 47%; in the assay with SK-OV-3 ovarian, -12.7% (active). Also, the growth with IGROV1 ovarian was 9.29% (active); with OVCAR-3 ovarian, -23.6% (active); in the assay on HS 578T breast it was 3.07% (active); in the assay on NCI/ADR-RES ovarian, 5.02% (active).

As for `COc1ccc(-c2n/c(=C\c3c(O)[nH]c4ccccc34)cc3c2=Nc2ccccc2-3)cc1`, the growth was 6.48% (active) in the assay with SR leukemia; 24.7% in the assay on RPMI-8226 leukemia; 20.1% with OVCAR-8 ovarian; 89.1% with OVCAR-5 ovarian; 5.98% (active) in the assay with OVCAR-4 ovarian; 93.5% in the assay on SK-OV-3 ovarian. The figures for the growth with IGROV1 ovarian, with HS 578T breast and in the assay with NCI/ADR-RES ovarian were 85.6%, 80.7% and 5.95% (active), respectively.

As to `CCCCN(CCCC)c1ccc(C(=NC(C)CCCN(CC)CC)c2ccc(N(C)C)cc2)cc1` (configuration not stated), the growth is -26.2% (active) in the assay with SR leukemia; -43.6% (active) in the assay with RPMI-8226 leukemia; -49% (active) in the assay on OVCAR-8 ovarian; -6.48% (active) in the assay with OVCAR-5 ovarian; -13.5% (active) in the assay with OVCAR-4 ovarian; -70.9% (active) in the assay on SK-OV-3 ovarian. In addition, the growth with OVCAR-3 ovarian is -47.7% (active); with HS 578T breast it was -49.8% (active); with NCI/ADR-RES ovarian, -51% (active).

The record behind these values is PubChem BioAssay (NCI).
